Source: the antibiotic and cytotoxicity screens of Wong et al. (2023)
Hit rate of the full screen: of about 39,000 compounds, about 1,500 (3.8%) were called active. The sample as a whole holds a higher share of actives than the screen did.

system: HSkMC (human skeletal muscle cells); assay: cytotoxicity call (relative viability < 0.9); conditions: 10 µM

Structure (SMILES)	cytotoxicity call
CC(C)C12OC1C1OC13C1(C)CCC4=C(COC4=O)C1CC1OC13C2O (configuration not stated)	inactive
CC1=C[C@H]2O[C@@H]3[C@H](O)[C@@H](O[C@H]4O[C@H](CO)[C@@H](O)[C@H](O)[C@H]4O)[C@](C)([C@@]2(CO)CC1)[C@]31CO1	active
O=C1CCN(C(=O)C2CCC2)CC1	inactive
Cn1cc([C@@]23C[C@]2(C)COC3=O)cn1	inactive
NCC1(c2c(F)cc(F)cc2F)CC1	inactive
COC1C(O)C(C)OC(OC2CCC3(C)C4CCC5(C)C(C6=CC(=O)OC6)CCC5(O)C4CCC3(O)C2)C1O (configuration not stated)	inactive
CCn1cnc2c(Nc3cccc(Cl)c3)nc(N[C@@H]3CCCC[C@@H]3N)nc21	active
COc1cccc(N=[N+]=[N-])c1	inactive
COC(=O)C[C@H]1CC[C@@H]2NC[C@@H](O)COC[C@H]2O1	inactive
CC1OC(OC2C(O)C(O)C(O)C(O)C2O)C(N)CC1NC(=N)C(=O)O.Cl (configuration not stated)	inactive
COc1ccc(OC(=O)N(C)C[C@@H]2OCc3ccccc3-c3c(n(C)c4ccccc34)C(=O)N([C@@H](C)CO)C[C@H]2C)cc1	inactive
C[C@H](N)[C@H](O)c1ccc(O)c(O)c1	inactive
CC(=O)N[C@@H]1[C@H](O[C@@H]2O[C@H](C[C@@H](O)[C@H]3O[C@@H](n4ccc(=O)[nH]c4=O)[C@H](O)[C@@H]3O)[C@H](O)[C@H](O)[C@H]2NC(=O)/C=C/CCCCCCCCC(C)C)O[C@@H](CO)[C@H](O)[C@H]1O	inactive
CCC1(c2ccccc2)C(=O)NC(=O)NC1=O	inactive
CN(C)C(=O)Oc1ccc[n+](C)c1.[Br-]	inactive
COC(=O)[C@H]1CNC(=O)C1	inactive
Cc1ccc(OC(=O)N(C)C[C@@H]2OCc3ccccc3-c3c(n(C)c4ccccc34)C(=O)N([C@H](C)CO)C[C@H]2C)cc1	inactive
COC(=O)[C@]1(Cc2ccccc2CN=[N+]=[N-])N=C(c2ccc(OCCCO)cc2)O[C@@H]1c1ccccc1CN=[N+]=[N-]	inactive
CC(C)=CCCC1(C)C=Cc2c(O)c3c(c(CC=C(C)C)c2O1)OC12C(=CC4CC1C(C)(C)OC2(CC=C(C)C(=O)O)C4O)C3=O (configuration not stated)	active
CC(=O)OC1C2CCC3C(C)(O)C4CC(O)C(C)(C)C4(O)C(O)CC13CC2(C)O (configuration not stated)	inactive
CC1(C)C(=O)C=CC2(C)C1=C(O)C(=O)C1(C)C2CCC2(C)C(c3ccoc3)CC3OC321 (configuration not stated)	active
CC(C)CC1C(=O)N2CCCC2C2(O)OC(NC(=O)C3C=C4c5cccc6[nH]c(Br)c(c56)CC4N(C)C3)(C(C)C)C(=O)N12.CS(=O)(=O)O (configuration not stated)	inactive
O=[N+]([O-])c1cc([As](=O)(O)O)ccc1O	inactive

Structure (SMILES)	cytotoxicity call
CC(N)(Cc1ccccc1)c1ccccc1 (configuration not stated)	inactive
CC1=C[C@H]2[C@]3(O)[C@H](C=C(CO)C[C@]2(O)C1=O)[C@H]1C(C)(C)[C@@]1(O)[C@H](O)[C@@H]3C	inactive
CCCCCCCCCCCCCCCC[n+]1ccccc1	active
CC(=O)O.Cc1cc2c(C(C)C)c(O)c(O)c(C=O)c2c(O)c1-c1c(C)cc2c(C(C)C)c(O)c(O)c(C=O)c2c1O	inactive
CN1CCC2(C)c3cc(O)ccc3N(C)C12.O=C(O)C=CC(=O)O (configuration not stated)	inactive
C1C[C@@H]2C[C@@H]2N1	inactive
Cc1cc(C(C#N)c2ccc(Cl)cc2)c(Cl)cc1NC(=O)c1cc(I)cc(I)c1O (configuration not stated)	inactive
CC1OC(OC2CC(O)C3(CO)C4C(O)CC5(C)C(C6=CC(=O)OC6)CCC5(O)C4CCC3(O)C2)C(O)C(O)C1O.O.O.O.O.O.O.O.O (configuration not stated)	active
Cc1ncc(CNC(=O)N(CCCl)N=O)c(N)n1.Cl	inactive
C[C@]12CC[C@H](Cl)C[C@@H]1CC[C@@H]1[C@@H]2CC[C@]2(C)C(=O)CC[C@@H]12	inactive
NC1(c2ccc(Cl)cc2)CC1	inactive
c1ccc2cc3c(cc2c1)-c1cccc2cccc-3c12	inactive
O=C1C=CC(=O)c2c(O)cccc21	inactive
NCC(=O)c1ccccc1	inactive
C=C1[C@@H](C)[C@H]2[C@H](Cc3ccccc3)NC(=O)[C@]23[C@H](OC(C)=O)/C=C/[C@](C)(O)C(=O)[C@@H](C)C/C=C/[C@H]3[C@@H]1O	active
O=C(NC(=O)c1c(F)cccc1F)Nc1ccc(Cl)cc1	inactive
CC12CCC3C(CCC4CC(O)CCC43C)C1CCC2=O (configuration not stated)	inactive
CC(CO)NC(=O)C1C=C2c3cccc4[nH]cc(c34)CC2N(C)C1.O=C(O)C=CC(=O)O (configuration not stated)	inactive
C1COC2(CCNCC2)OC1	inactive
CC(=O)O[C@H]1C[C@H](O[C@H]2[C@@H](O)C[C@H](O[C@H]3[C@@H](O)C[C@H](O[C@H]4CC[C@@]5(C)[C@@H](CC[C@H]6[C@@H]5C[C@@H](O)[C@]5(C)[C@@H](C7=CC(=O)OC7)CC[C@]65O)C4)O[C@@H]3C)O[C@@H]2C)O[C@H](C)[C@H]1O[C@@H]1O[C@H](CO)[C@@H](O)[C@H](O)[C@H]1O	active
CC[C@@H]1/C=C/C=C/C[C@H](C)[C@@H](O)[C@](C)(O)C(=O)[C@H](C)[C@@H](O)[C@H](C)C(=O)[C@H](C)[C@@H](O)[C@H](C)/C=C/C(=O)O[C@H]2[C@@H](C)[C@@H](CC1)O[C@@]1(CC[C@@H](C)[C@@H](C[C@H](C)O)O1)[C@@H]2C	inactive
CCNS(=O)(=O)C(F)(F)C(F)(F)C(F)(F)C(F)(F)C(F)(F)C(F)(F)C(F)(F)C(F)(F)F	inactive
CC(=O)OC1CC(OC2C(O)CC(OC3C(O)CC(OC4CCC5(C)C(CCC6C5CC(O)C5(C)C(C7=CC(=O)OC7)CCC65O)C4)OC3C)OC2C)OC(C)C1OC1OC(CO)C(O)C(O)C1O (configuration not stated)	active

Structure (SMILES)	cytotoxicity call
FCCN1C[C@H]2CCN[C@H]2C1	inactive
CC[C@@H](C(=O)[C@@H](C)[C@@H](O)[C@H](C)[C@@H]1O[C@@H]([C@@H](CC)C(=O)O)CC[C@@H]1C)[C@H]1O[C@]2(C=C[C@@H](O)[C@]3(CC[C@@](C)([C@H]4CC[C@](O)(CC)[C@H](C)O4)O3)O2)[C@H](C)C[C@@H]1C	active
CC(C)CCC[C@]1(C)C=Cc2c(O)c3c(c(CCC(C)C)c2O1)O[C@]12[C@H](C[C@@H]4C[C@H]1C(C)(C)O[C@]2(CC[C@@H](C)C(=O)O)[C@@H]4O)C3=O	inactive
[N-]=[N+]=NCc1ccccc1C[C@]1(C(=O)NCCN2CCOCC2)N=C(c2ccc(OCCCO)cc2)O[C@H]1c1ccccc1N=[N+]=[N-]	inactive
C[C@]12CC[C@]3(C)OC[C@](CO)(CO1)N23	inactive
CC12CC(=O)C3C(CCC4=CC(=O)CCC43C)C1CCC2=O (configuration not stated)	inactive
Cl.OC1CCCCC1N1CCC(c2ccccc2)CC1 (configuration not stated)	inactive
CCCC(C)C1(CC)C(=O)N=C([S-])NC1=O.[Na+] (configuration not stated)	inactive
CNCCc1ccc(O)c(O)c1	inactive
CCC1=C[C@@H]2[C@H](C1)C[C@]2(CN)CC(=O)O	inactive
COC(=O)[C@H]1O[C@@H]2C[C@H]3O[C@@H](n4cnc5c(N)ncnc54)[C@H](OC)[C@H]3O[C@@]2(O)[C@@H](O)[C@@H]1O	inactive
O=[N+]([O-])c1ccc(N(CCO)CCO)c2c1no[n+]2[O-]	active
NC(=O)c1cn([C@@H]2O[C@H](CO)[C@@H](O)[C@H]2O)c2ncnc(N)c12	inactive
C=C(C)[C@H]1CN[C@H](C(=O)O)[C@H]1CC(=O)O	inactive
CC(=O)Nc1ccc(Cl)cc1C	inactive
CC(C)(O)/C=C/C(=O)[C@](C)(O)[C@H]1[C@H](O)C[C@@]2(C)[C@H]3CC=C4[C@@H](CC(=O)C(=O)C4(C)C)[C@]3(C)C(=O)C[C@]12C	active
O=C(O)Cc1cccnc1C(=O)O	inactive
O=c1[nH]c2cc(N3CCNCC3)ccc2o1	inactive
[N-]=[N+]=NCc1ccccc1C[C@@]1(C(=O)NCCN2CCOCC2)N=C(c2ccc(OCCCO)cc2)O[C@@H]1c1ccccc1N=[N+]=[N-]	inactive
Cc1cc(O)c2c(=O)c3c(O)cc(O)c4c5c(O)cc(O)c6c(=O)c7c(O)cc(C)c8c1c2c(c34)c(c78)c65	active
COCC(=O)N[C@@H]1[C@@H]2CNC[C@@H]21	inactive
CC(C)N(C)C[C@H]1CO[C@]2(CNCCOC2)C1	inactive
Br.COC(=O)C1=CCCN(C)C1	inactive

Structure (SMILES)	cytotoxicity call
Cc1nc2c(=O)n(C)c(=O)nc-2n(C)n1	active
C[N+]1(C)CCCC(OC(=O)C(O)(c2ccccc2)c2ccccc2)C1.[Br-] (configuration not stated)	inactive
c1cc2c(cc1CN1CCNCC1)OCO2	inactive
Cc1ccc(N2CCO[C@@H]3CNCC[C@H]3C2)nn1	inactive
NC(=O)c1cn([C@H]2O[C@@H](CO)[C@H](O)[C@@H]2O)c2ncnc(N)c12	active
C=CCC1(O)CCC2C3CCC4=CC(=O)CCC4=C3C=CC21C (configuration not stated)	inactive
COCC12CN(C=O)C3C4C(OC)C1C3(C(OC)CC2O)C1CC2(O)C(OC)C(O)C4(OC(C)=O)C1C2OC(=O)c1ccccc1 (configuration not stated)	inactive
O=c1cccc2n1C[C@H]1CNC[C@H]2C1	inactive
CCC(COC(=O)c1cc(OC)c(OC)c(OC)c1)(c1ccccc1)N(C)C.O=C(O)C=CC(=O)O (configuration not stated)	inactive
Cl.c1ccc2c(c1)OCC(C1=NCCN1)O2 (configuration not stated)	inactive
O=C(O)CC[C@@H](CP(=O)(O)O)C(=O)O	inactive
OCC1CCCN2CCCCC12 (configuration not stated)	inactive
CC1=C2C(=COC(C)C2C)C(O)=C(C(=O)O)C1=O (configuration not stated)	inactive
O=C(NC(O)C(Cl)(Cl)Cl)NC(O)C(Cl)(Cl)Cl (configuration not stated)	inactive
CC(=O)OC[C@]12CCC(C)=C[C@H]1O[C@@H]1[C@H](O)[C@@H](OC(C)=O)[C@@]2(C)[C@]12CO2	active
O=C1[O][Pt]2([NH][C@@H]3CCCC[C@H]3[NH]2)[O]C1=O	active
CCC(C)C1OC2(C=CC1C)CC1CC(CC=C(C)C(OC3CC(OC)C(OC4CC(OC)C(O)C(C)O4)C(C)O3)C(C)C=CC=C3COC4C(O)C(C)=CC(C(=O)O1)C34O)O2 (configuration not stated) [ABAMECTIN (avermectin B1a shown) ]	inactive
CC(=O)OC1CCC2(C)C(=CCC3C4CCC(=O)C4(C)CCC32)C1 (configuration not stated)	inactive
CCC1(O)C(=O)OCc2c1cc1n(c2=O)Cc2cc3ccccc3nc2-1 (configuration not stated)	inactive
Cc1cc(O[C@@H]2O[C@H](CO)[C@@H](O)[C@H](O)[C@H]2O)c2c3c(c(=O)oc2c1)CCC3	inactive
CC(=O)O[C@H]1C(=O)[C@]2(C)[C@@H](O)C[C@H]3OC[C@@]3(OC(C)=O)[C@@H]2[C@H](OC(=O)c2ccccc2)[C@]2(O)C[C@H](O)C(C)=C1C2(C)C	inactive
O=C(O)CNCP(=O)(O)O	inactive
CC1CCC2(NC1)OC1CC3C4CC=C5CC(O)CCC5(C)C4CCC3(C)C1C2C (configuration not stated)	inactive
